These results are taken from ChEMBL document CHEMBL1157539, “Thousands of chemical starting points for antimalarial lead identification” (Nature, 2010).

What is called Inhibition is the drop in the measured response relative to a control, in per cent.

For this assay, the system named is Plasmodium falciparum. Put plainly: GSK_TCMDC: Inhibition of Plasmodium falciparum 3D7 in whole red blood cells, using parasite LDH activity as an index of growth. Test compounds present at 2uM. It is filed as functional.
Compound `Cc1ccc2c(c1)nc(N)n2C[C@H](O)c1ccccc1` gave an Inhibition of 100%. `CS(=O)(=O)CCNC(=O)c1ccc(-c2cc3c(Nc4ccc5c(cnn5Cc5ccccc5)c4)ncnc3cn2)o1.Cl`: the Inhibition amounted to 97%. In the case of `CN1CCN(CCCN(Cc2csc(-c3ccc(CNCc4ccccc4)cc3)n2)C(=O)Nc2ccc3ccccc3c2)CC1.O=C(O)C(F)(F)F` it was 94%; in that of `Cc1cc(NCCc2ccccc2)nc(NC(=N)Nc2cccc(F)c2)n1`, 91%. `O=C(Cn1c(CCc2cccc(F)c2F)cc(=O)c2cccnc21)N(CCn1ccnc1)Cc1ccc(-c2ccc(C(F)(F)F)cc2)cc1` had an Inhibition of 99%. In the case of `OC(CNc1ccnc(Nc2cccc(Cl)c2)n1)c1cccc(C(F)(F)F)c1` (stereo not drawn) it was 100%; in that of `Nc1ncc(-c2cn[nH]c2)cc1-c1nc2ccc(Cl)cc2[nH]1`, 100%. With `O=C1NC(c2ccc(N3CCCCCC3)cc2)Nc2ccccc21` (stereo not drawn), the Inhibition was 96%. To `O=C(O)C(F)(F)F.c1ccc(CNCc2cccc(-c3csc(-c4nc5ccccc5[nH]4)c3)c2)cc1` belongs 100%. As to `CCCNC(=O)c1ccnc(-c2ccc(CNC3Cc4ccccc4C3)cc2)c1.O=C(O)C(F)(F)F`, the Inhibition was 92%. To `COc1ccc(CN2CCCN(Cc3cccc(C(=O)Nc4ccc(C)c(F)c4)c3)CC2)cc1.O=C(O)C(F)(F)F` belongs 83%. To `COc1ccc(CN2CCC(NCc3cccc(-n4ccnc4)c3)CC2)cc1.O=C(O)C(F)(F)F` belongs 100%; to `Cc1[nH]c2ccc(NS(C)(=O)=O)cc2c1C1CCN(CCC2CCN(C(=O)/C=C/c3ccc(Cl)c(Cl)c3)CC2)CC1`, 100%.
